The values below come from PubChem BioAssay (NCATS).

Unmarked numbers belong to inactive results. Records with an inconclusive call do not appear. Active and inactive are the calls of the source. Unless noted, the call rests on the fitted dose curve; in most records, active means well fitted curve in either direction with a large enough effect (not every such curve was filed as active); inconclusive means small, poorly fitted or top-dose-only effect, or another doubt; inactive means flat fitted curve, though single readings scatter.

For experiment [1], the target named is Lysosomal acid glucosylceramidase (Homo sapiens) (UniProt P04062). Description: Glucocerebrosidase-p2 (AID 348; in the data active means potency below about 10 µM; further: potency means the concentration at half of the fitted maximal effect). The settings on record: purified GBA, blue fluorogenic substrate, 40 min. In a few lines: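 Normal human glucocerebrosidase (0.2 nM) with blue fluorogenic substrate (80 uM final) in citrate/phosphate pH 5.9 with 10mM sodium taurocholate, 0.01% tween-20; 40 min RT, NaOH/glycine stop; fluorescence Ex 365/Em 440; AC50 from a titration from 0.6 nM upwards.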
Chain of Lysosomal acid glucosylceramidase (Homo sapiens) (P04062 whole entry, looked up): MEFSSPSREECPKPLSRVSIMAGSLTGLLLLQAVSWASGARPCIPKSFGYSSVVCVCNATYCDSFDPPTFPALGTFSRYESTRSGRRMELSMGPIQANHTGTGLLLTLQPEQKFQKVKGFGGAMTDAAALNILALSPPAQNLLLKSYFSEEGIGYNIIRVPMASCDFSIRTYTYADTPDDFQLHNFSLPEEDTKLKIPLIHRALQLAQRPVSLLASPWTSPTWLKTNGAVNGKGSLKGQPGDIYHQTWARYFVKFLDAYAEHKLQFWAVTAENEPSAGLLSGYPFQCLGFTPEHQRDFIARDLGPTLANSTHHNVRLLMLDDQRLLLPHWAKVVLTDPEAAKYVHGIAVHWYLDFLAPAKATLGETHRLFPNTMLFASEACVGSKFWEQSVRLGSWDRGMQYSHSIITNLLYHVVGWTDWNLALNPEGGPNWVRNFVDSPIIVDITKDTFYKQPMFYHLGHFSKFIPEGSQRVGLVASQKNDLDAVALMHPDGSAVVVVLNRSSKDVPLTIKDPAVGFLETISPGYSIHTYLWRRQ

Experiment [2] can be described thus: AP1 Signaling Pathway (AID 357).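 Further: ME-180 reporter cells stimulated with EGF at its EC50 level; on the % scale 0 is the no-effect control and ±100 the full control effect.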 The note with it: ME-180 AP-1-bla reporter, EGF-induced, beta-lactamase ratio, 5 h; at 7.69 µM (top of the series) unless noted. Put shortly:
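In this screen, ME-180 cells in Opti-MEM with 0.5% dialyzed FBS received EC50 EGF and compound titrations for 5 h. AP-1 reporter beta-lactamase was detected via CCF4 ratio, giving AC50 for positive and negative modulators.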

Experiment [3] concerns the target Cytochrome P450 1A2 (Homo sapiens) (UniProt P05177). Description: p450-cyp1a2 (AID 410; calls by dose curve; further: potency means the concentration at half of the fitted maximal effect;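 on activity change, negative = inhibition: -100% = full effect of reference inhibitor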). The settings on record: recombinant CYP1A2, luciferin-ME demethylation, luminescence; series mostly up to 11.4 µM. Put shortly: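 Luminescent demethylation readout: Luciferin-ME (100uM, equal to Km) turned over by 20nM CYP1A2 for 60 min at room temperature after NADPH regeneration addition, following 10 min compound preincubation. Normalization used 57 uM furafylline as full inhibition.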

A short description of experiment [4]: NFAT Signaling Pathway (AID 444).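 Further: carbachol stimulus at about its EC50 of 1 µM final; on the % scale 0 is the no-effect control and ±100 the full control effect.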 The settings on record: Jurkat NFAT-bla M1, carbachol, beta-lactamase ratio, 5 h; at 7.69 µM (top of the series) unless noted. In a few lines: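 Read-out: CCF4 FRET ratio (460 nm/530 nm) after 1 h RT dye loading, used for %activity and AC50 from titration series. Cells: Jurkat NFAT-β-lactamase/M1 line, treated with compound plus 1 uM carbachol for 5 h, 37 °C.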

Experiment [5] is described as follows: Stat Signaling Pathway (AID 446).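 Further: ME-180 cervical cancer cells given 40 pM IL-6 alongside compound; SIE-controlled beta-lactamase reporter measured as 460/530 nm FRET emission ratio; on the % scale 0 is the no-effect control and ±100 the full control effect.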 The settings on record: ME-180 SIE beta-lactamase reporter, IL-6 stimulated, 5 h; at 7.69 µM (top of the series) unless noted. In a few lines: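 Normalization used AC90 stimulation (300 pM IL-6) and AC90 inhibition (125 nM pan-JAK inhibitor at 40 pM IL-6). The underlying signal is SIE-driven beta-lactamase in ME-180 cells after 5 h IL-6 exposure with compound.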

Experiment [6] has as its target Glucocorticoid receptor (Homo sapiens) (UniProt P04150). Description: GR-GFP Redistribution (AID 450;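 active means compounds whose dose series gives a full or clear partial fitted curve of increased nuclear translocation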; further: potency means the concentration at half of the fitted maximal effect). The settings on record: U2OS GR-GFP nuclear translocation, laser cytometry, 2 h.
For experiment [7] the target is unchanged. Description: GR-EFC Redistribution (AID 451; calls by dose curve; further: potency means the concentration at half of the fitted maximal effect). The settings on record: CHO-K1 GR-EFC translocation, beta-gal luminescence, 2 h. Put shortly: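 Translocation of GR-ED fusion to nuclear EA restores b-gal, read by luminescence after 1 h room-temperature detection. Engineered CHO-K1 biosensor cells, 1,000/well, exposed 2 h at 37 C to titrations up to 46 uM final.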

Experiment [8] addresses Mitogen-activated protein kinase 10 (Mus musculus) (UniProt Q61831). Description: JNK3 AlphaScreen Assay (AID 530).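 Further: kinase came from lysate of stimulated human HepG2 cells; signal reports phosphorylation of biotinylated GST-cJun 1-79 at Ser73 with 10 µM ATP; on the % scale 0 is the no-effect control and ±100 the full control effect.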 The note with it: JNK3 lysate, c-Jun phosphorylation; series mostly up to 11.4 µM. Put shortly:
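qHTS titrations with 15 min compound pre-incubation before adding ATP (10 uM final). Read-out: AlphaScreen of Ser73-phosphorylated biotin-GST-cJun using HepG2 lysate JNK3 activated by IL-1β and TNFα.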

The target of experiment [9] is 3',5'-cyclic-AMP phosphodiesterase 4B (Homo sapiens) (UniProt Q07343). Put plainly: qHTS Assay for Inhibitors of PDE-IV (AID 607; active means well fitted activation curve with a large enough effect in the main read-out, with a control signal flat, not every such curve was filed as active; further: % of control where 0% means no effect). The note with it: HEK293 ACTOne CNG channel cells, membrane potential fluorescence; series mostly up to 22.9 µM. Put shortly:
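HEK293 ACTOne cells with CNG channel (1000/well), endogenous PDE4; membrane potential dye, compounds up to 22.9 uM final. Fluorescence Ex 535/Em 590; RO 20-1724 (100 uM final) as reference.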

In experiment [10] the target is Cytochrome P450 3A4 (Homo sapiens) (UniProt P08684). Description: qHTS Assay for Activators of Cytochrome P450 3A4 (AID 885; active means well fitted curve in the direction sought with a large enough effect; an effect the other way counts as inactive or inconclusive; further: nearly all actives have a fitted effect of over 65% in size). The note with it: recombinant CYP3A4, Luciferin-PPXE luminescence, 60 min; series mostly up to 11.4 µM. Put shortly: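 Human CYP3A4 dealkylates Luciferin-PPXE to luciferin, which luciferase detection converts to light. Substrate was at its KM (25uM), buffer 200mM KPO4, reaction 60 min at RT.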
Chain of Cytochrome P450 3A4 (Homo sapiens) (P08684 whole entry, looked up): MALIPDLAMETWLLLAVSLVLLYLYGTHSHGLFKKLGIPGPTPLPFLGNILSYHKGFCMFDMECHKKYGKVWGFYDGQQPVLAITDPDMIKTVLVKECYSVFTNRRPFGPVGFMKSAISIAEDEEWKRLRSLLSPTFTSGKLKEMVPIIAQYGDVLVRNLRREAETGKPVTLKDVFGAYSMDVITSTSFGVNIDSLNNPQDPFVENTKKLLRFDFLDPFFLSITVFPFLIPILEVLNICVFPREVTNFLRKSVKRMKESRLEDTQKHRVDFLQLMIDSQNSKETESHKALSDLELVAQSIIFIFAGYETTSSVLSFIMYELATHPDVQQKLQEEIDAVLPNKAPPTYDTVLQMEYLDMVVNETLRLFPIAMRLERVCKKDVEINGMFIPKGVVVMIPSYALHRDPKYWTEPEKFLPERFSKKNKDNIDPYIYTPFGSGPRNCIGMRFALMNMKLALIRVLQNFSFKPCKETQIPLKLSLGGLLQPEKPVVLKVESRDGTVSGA
Background: qHTS replaces the single test concentration by a dilution series.

Experiment [11] can be described thus: qHTS Assay for Identification of Small Molecule Agonists for Hypoxia Response Element Signaling Pathway (AID 914; active means well fitted activation curve with a large enough effect in the signal ratio, with a control signal flat, not every such curve was filed as active; the % refers to the signal ratio; further: % of control where 0% means no effect). The note with it: ME-180 (cervical carcinoma) HRE-bla reporter, beta-lactamase ratio, CoCl2, 17 h; activation: active compounds read high. Put shortly:
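AC50 values come from titration-series %Activity, taken as the 460/530nm ratio of CCF4 fluorescence (excitation 405nm). CellSensor HRE-bla ME-180 cells were treated 17 hours at 37 C with compound plus an EC50 level of CoCl2.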

Experiment [12] deals with Cytochrome P450 2D6 (Homo sapiens) (UniProt P10635). Put plainly: qHTS Assay for Inhibitors and Substrates of Cytochrome P450 2D6 (AID 891; active means well fitted curve in the direction sought with a large enough effect; an effect the other way counts as inactive or inconclusive; further: nearly all actives have a fitted effect of over 60% in size; further: potency means the concentration at half of the fitted maximal effect). The settings on record: recombinant CYP2D6, luciferin-ME EGE luminescence; series mostly up to 11.4 µM. In a few lines: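 Luminescent read-out of luciferin formed by 5 nM human CYP2D6 demethylating 30 uM Luciferin-ME EGE (Km level) over 60 min at room temperature after NADPH regeneration addition. Data normalized to full inhibition by 1.43 uM quinidine.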
Chain of Cytochrome P450 2D6 (Homo sapiens) (P10635 whole entry, looked up): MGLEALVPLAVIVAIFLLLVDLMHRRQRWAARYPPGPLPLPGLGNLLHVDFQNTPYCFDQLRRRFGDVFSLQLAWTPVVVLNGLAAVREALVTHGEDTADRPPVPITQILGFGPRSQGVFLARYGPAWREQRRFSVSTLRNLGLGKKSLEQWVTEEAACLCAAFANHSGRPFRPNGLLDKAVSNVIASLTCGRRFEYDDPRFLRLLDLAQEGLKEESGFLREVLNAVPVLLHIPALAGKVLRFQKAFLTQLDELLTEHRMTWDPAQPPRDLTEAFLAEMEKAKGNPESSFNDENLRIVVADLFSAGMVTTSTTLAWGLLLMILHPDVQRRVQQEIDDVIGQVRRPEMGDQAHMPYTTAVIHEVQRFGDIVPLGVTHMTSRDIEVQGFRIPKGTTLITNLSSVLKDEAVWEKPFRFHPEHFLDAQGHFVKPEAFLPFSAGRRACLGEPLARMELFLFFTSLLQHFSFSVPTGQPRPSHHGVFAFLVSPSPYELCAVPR

Experiment [13] has as its target Cytochrome P450 2C19 (Homo sapiens) (UniProt P33261). Put plainly: qHTS Assay for Inhibitors and Substrates of Cytochrome P450 2C19 (AID 899; active means well fitted curve in the direction sought with a large enough effect; an effect the other way counts as inactive or inconclusive; further: potency means the concentration at half of the fitted maximal effect; nearly all actives have a fitted effect of over 60% in size). The note with it: recombinant CYP2C19, luciferin-H EGE luminescence; series mostly up to 11.4 µM. In a few lines: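 Luminescence readout of luciferin formed from 10uM Luciferin-H EGE (KM level) by 5 nM CYP2C19 in 50mM KPO4. 60 min NADPH-driven reaction at 37C after 10 min compound preincubation; data scaled to 57uM ketoconazole inhibition.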

Chain of Cytochrome P450 1A2 (Homo sapiens) (P05177 whole entry, looked up): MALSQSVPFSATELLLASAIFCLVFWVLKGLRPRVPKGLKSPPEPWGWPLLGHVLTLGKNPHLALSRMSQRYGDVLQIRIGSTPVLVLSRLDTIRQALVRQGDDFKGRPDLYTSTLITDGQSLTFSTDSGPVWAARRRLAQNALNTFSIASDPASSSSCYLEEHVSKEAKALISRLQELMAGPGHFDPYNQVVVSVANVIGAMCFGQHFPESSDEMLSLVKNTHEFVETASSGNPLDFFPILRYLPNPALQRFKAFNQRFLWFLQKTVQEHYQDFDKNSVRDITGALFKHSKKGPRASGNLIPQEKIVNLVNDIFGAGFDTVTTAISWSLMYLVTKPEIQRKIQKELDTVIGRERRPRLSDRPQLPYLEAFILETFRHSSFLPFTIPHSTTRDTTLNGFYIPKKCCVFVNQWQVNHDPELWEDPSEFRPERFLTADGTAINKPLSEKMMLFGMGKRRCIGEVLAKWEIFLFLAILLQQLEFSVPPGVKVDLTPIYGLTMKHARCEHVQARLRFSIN
Chain of Glucocorticoid receptor (Homo sapiens) (P04150 whole entry, looked up, the tested form may be a part): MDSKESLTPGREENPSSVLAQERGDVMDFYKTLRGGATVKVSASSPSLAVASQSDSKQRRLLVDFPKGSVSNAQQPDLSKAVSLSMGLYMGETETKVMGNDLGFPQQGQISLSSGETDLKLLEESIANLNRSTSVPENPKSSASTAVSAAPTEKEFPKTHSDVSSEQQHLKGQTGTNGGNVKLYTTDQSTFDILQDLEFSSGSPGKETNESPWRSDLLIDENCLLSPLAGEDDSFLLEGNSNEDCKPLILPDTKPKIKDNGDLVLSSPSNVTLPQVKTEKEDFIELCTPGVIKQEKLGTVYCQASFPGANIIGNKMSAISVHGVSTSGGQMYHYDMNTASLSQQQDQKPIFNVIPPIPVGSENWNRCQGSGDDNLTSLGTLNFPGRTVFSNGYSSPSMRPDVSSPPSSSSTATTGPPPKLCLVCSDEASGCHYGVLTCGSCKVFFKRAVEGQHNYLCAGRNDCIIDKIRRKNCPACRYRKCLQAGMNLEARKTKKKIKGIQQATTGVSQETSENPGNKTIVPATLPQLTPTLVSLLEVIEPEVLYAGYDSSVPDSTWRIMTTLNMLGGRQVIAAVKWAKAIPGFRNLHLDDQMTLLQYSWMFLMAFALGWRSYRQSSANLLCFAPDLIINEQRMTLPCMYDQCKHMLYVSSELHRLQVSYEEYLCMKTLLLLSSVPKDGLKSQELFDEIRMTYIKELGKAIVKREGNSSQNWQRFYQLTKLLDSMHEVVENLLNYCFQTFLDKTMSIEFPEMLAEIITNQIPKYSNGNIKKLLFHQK
Chain of 3',5'-cyclic-AMP phosphodiesterase 4B (Homo sapiens) (Q07343 whole entry, looked up): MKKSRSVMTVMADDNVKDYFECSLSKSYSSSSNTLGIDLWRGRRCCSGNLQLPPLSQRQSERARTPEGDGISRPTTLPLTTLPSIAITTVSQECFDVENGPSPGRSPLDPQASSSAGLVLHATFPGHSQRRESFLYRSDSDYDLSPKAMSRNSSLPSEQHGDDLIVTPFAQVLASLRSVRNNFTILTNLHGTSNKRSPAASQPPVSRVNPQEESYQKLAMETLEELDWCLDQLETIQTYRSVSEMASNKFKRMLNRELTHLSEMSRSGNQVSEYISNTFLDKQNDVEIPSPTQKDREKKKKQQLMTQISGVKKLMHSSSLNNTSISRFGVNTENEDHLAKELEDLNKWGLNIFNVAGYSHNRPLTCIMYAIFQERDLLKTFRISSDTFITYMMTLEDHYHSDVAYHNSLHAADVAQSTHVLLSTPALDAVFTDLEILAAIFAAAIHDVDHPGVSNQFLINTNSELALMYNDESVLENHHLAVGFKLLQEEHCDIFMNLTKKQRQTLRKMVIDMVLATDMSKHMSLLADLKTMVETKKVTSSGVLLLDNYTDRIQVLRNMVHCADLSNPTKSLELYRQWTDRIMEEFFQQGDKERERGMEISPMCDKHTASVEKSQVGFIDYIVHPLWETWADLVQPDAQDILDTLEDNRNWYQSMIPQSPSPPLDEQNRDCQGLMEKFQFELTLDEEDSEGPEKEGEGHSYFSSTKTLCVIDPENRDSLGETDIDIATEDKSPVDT
Chain of Cytochrome P450 2C19 (Homo sapiens) (P33261 whole entry, looked up): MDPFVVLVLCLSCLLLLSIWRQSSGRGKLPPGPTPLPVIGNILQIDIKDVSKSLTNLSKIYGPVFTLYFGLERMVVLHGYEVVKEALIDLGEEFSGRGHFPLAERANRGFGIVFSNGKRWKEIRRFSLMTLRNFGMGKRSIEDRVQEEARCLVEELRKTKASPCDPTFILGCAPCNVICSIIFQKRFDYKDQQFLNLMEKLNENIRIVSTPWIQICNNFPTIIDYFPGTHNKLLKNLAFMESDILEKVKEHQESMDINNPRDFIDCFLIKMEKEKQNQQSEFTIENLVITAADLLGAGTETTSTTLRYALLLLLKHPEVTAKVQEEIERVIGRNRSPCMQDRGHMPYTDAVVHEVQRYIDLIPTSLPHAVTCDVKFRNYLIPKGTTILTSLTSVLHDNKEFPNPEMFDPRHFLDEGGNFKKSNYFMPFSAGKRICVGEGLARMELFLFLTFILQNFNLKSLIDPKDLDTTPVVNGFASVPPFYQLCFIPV

As to `CN1CCN(c2ccncc2S(=O)(=O)N2CCN(C)CC2)CC1`, the Potency in experiment [1] is more than 11.4 µM; in [6] it was more than 46 µM; in experiment [7], more than 9.22 µM. Besides, the activity change, negative = inhibition was 5.65% in experiment [2], -7.4% [at 2.29 µM] in experiment [3] and -16.5% in experiment [4]. Besides, the activity, negative = inhibition in experiment [5] is 8.15%. The Potency result in [8], in experiment [9] and in experiment [10] was “inactive” throughout. Also, the activation in [11] is 7.59%.
Turning to `COc1ccc(OC)c(-c2cc(C(=O)O)c3cc4ccccc4cc3n2)c1`, the Potency in experiment [1] is more than 11.4 µM; in experiment [6] it was more than 46 µM; in experiment [7], more than 9.22 µM; in experiment [12], 3.98 µM (active). Also, the values for the activity change, negative = inhibition in [2], in experiment [3] and in [4] were 4.44%, -21.4% [at 2.29 µM] and 15.6%, respectively. Besides, in experiment [5], the activity, negative = inhibition was 4.07%. The Potency result in [8] and in experiment [9] was “inactive” throughout.
Take `O=C(O)CCC(=O)c1ccc2ccc3cccc4ccc1c2c34`: the Potency in [1] was more than 11.4 µM; in experiment [3] it was 1.26 µM (active); in experiment [6], more than 46 µM; in experiment [7], more than 9.22 µM. Moreover, the activity change, negative = inhibition in experiment [2] is 5.4%; in experiment [4], 19.9%. Further, in [5], the activity, negative = inhibition was -5.24%. In addition, the Potency result in [8], in [9] and in experiment [12] was “inactive” in each case.
`CCCCN1CSC(=S)N(Cc2ccccc2)C1`: the Potency was more than 11.4 µM in [1]; 3.98 µM (active) in experiment [3]; more than 46 µM in [6]; more than 9.22 µM in experiment [7]; 1.26 µM (active) in experiment [13]. In addition, the activity change, negative = inhibition in [2] is 3.6%; in experiment [4], -0.909%. Also, the activity, negative = inhibition in experiment [5] was 2.92%. The Potency entry in experiment [8], in experiment [9] and in experiment [10] was “inactive” throughout.
In the case of `Cc1cc2c(cc1C)NC1=C(N2)O[C@H](c2c[nH]c3ccc(COc4ccccc4)cc23)C1=O`, the Potency in experiment [1] was more than 11.4 µM; in experiment [3], 2.51 µM (active); in [6], more than 46 µM; in experiment [7] it was more than 9.22 µM; in [13], 0.501 µM (active). The activity change, negative = inhibition in experiment [2] is -28.4%; in [4], 2.39%. For the same molecule, in [5], the activity, negative = inhibition is -5.89%. The Potency result in [8], in experiment [9] and in experiment [10] was “inactive” throughout.
As to `C[C@H](C(=O)c1ccccc1)[C@@H](c1ccccc1)N1CCOCC1`, the Potency in experiment [1] was more than 11.4 µM; in [6] it was more than 46 µM; in experiment [7] it was more than 9.22 µM; in [13], 1.58 µM (active). Also, the values for the activity change, negative = inhibition in experiment [2] and in experiment [4] were -4.08% and 5.21%, respectively. Besides, the Potency entry in [3], in [8], in [9] and in experiment [10] was “inactive” each time. Also, the activity, negative = inhibition in experiment [5] is 8.2%.
In the case of `O=C(O)c1ccc(Oc2nc3ccccc3s2)cc1`, the Potency in experiment [1] was more than 11.4 µM; in experiment [3], 3.16 µM (active); in experiment [6], more than 46 µM; in experiment [7] it was more than 9.22 µM; in experiment [13], 3.98 µM (active). In addition, the results for the activity change, negative = inhibition in experiment [2] and in experiment [4] were -5.86% and 11.2%, respectively. The activity, negative = inhibition in [5] is 5.77%. Also, the Potency entry in experiment [8], in experiment [9] and in [10] was “inactive” in each case.
